# CYP2C9 inh: blocks human cytochrome P450 2C9; P11712; CYP2C9 Supersomes, luciferin-H conversion, luminescence; inhibition, % at 5 µM; actives 20% (n = 96,000);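 active means blocking of liver enzyme CYP2C9 beyond about 50% at 5 µM, limit read from the data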
# Target sequence (P11712 whole entry, looked up): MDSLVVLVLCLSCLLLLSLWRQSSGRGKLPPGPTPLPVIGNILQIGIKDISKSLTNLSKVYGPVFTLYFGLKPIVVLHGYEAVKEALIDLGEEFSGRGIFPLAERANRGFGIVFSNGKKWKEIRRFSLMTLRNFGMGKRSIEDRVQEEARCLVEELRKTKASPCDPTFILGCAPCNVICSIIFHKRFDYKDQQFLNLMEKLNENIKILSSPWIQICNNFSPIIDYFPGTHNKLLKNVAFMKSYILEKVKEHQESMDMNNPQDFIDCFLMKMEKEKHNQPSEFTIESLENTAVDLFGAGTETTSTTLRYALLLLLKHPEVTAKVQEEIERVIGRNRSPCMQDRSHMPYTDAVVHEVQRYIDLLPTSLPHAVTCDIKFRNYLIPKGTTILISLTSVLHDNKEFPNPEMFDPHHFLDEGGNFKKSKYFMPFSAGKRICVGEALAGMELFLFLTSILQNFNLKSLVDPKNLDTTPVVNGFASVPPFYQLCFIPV
# CYP2C19 inh: blocks human cytochrome P450 2C19 | inhibition, % at 5 µM | AID 778 | P33261 | CYP2C19 Supersomes, luciferin-H EGE luminescence, 30 min | actives 21% (n = 96,000);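 active means CYP2C19 inhibition above a set limit at 5 µM in the primary screen, cut at about 50% in these data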;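 further: plate controls were negative control wells for no effect and 2.5 mM tranylcypromine positive control for full effect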
# CYP2C9 activ: increases human cytochrome P450 2C9 activity; P11712; recombinant CYP2C9, luciferin-H conversion, luminescence; hits give high values; factor 1 = untreated enzyme, 0 = blocked; activation factor at 5 µM; actives 1.4% (n = 96,000); AID 1024;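 active means activation factor of 2 or more for CYP2C9 at a 5 µM dose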;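 further: 0 = sulfaphenazole-blocked wells and 1 = vehicle-only wells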
# CYP2C19 activ: cytochrome P450 2C19 (human) activation | 96,000 tested, under 10 active | AID 1025 | recombinant CYP2C19, luciferin-H EGE luminescence; hits give high values; 0 = fully inhibited enzyme, 1 = untreated enzyme | activation factor at 5 µM;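 active means activation factor of at least 2 at 5 µM in the primary screen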;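 further: 0 = wells with 2.5 mM tranylcypromine and 1 = vehicle-only wells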
# * marks the source's active call; other numbers are inactive results. An excerpt weighted towards active compounds, which were near 31% of everything screened.
SMILES,CYP2C9 inh,CYP2C19 inh,CYP2C9 activ,CYP2C19 activ
COC(=O)C(C)Oc1ccc2c3c(c(=O)oc2c1)CCCCC3 (configuration not stated),82*,75*,0.2,0.3
CC1CCN(C(=O)Cn2cc3c(n2)CCCC3)CC1,15,55*,0.9,0.4
COC(=O)CSc1nc(NC(C)C)nc(N2CCOCC2)n1,24,50*,0.8,0.5
NNC(=O)CNC(=O)c1cccc(Br)c1,6,35,0.9,0.7
CCN(CC)C(=O)c1ccc(C(=O)c2c(C)cc(C)cc2C)cc1,40,43,0.6,0.6
CN(CC(=O)N1CCCCCC1)S(=O)(=O)c1cccc2cccnc12,-226,16,3.3*,0.8
O=C(O)CCCNCc1ccccc1F,-7,-7,1.1,1.1
CCOC(=O)CNc1c(-c2ccc(Cl)cc2)nc2cnccn12,74*,89*,0.3,0.1
CN(C)c1nc(-c2ccccc2)nnc1C(F)(F)F,-47,25,1.5,0.8
COc1ccc(NC(=O)CSc2nc(N)c3cc4c(nc3n2)CCCC4)c(OC)c1,81*,22,0.2,0.8
COc1cc(C(=S)N2CCCCC2)ccc1O,41,36,0.6,0.6
CCCOP(=O)(OCCC)C(Nc1ccc(C(C)C)cc1)c1ccc([N+](=O)[O-])cc1 (configuration not stated),10,2,0.9,1
c1ccc(C(Cc2nc(-c3ccccn3)no2)c2ccccc2)cc1,54*,29,0.5,0.7
COc1cc(C(=O)Nc2nc3ccc(S(=O)(=O)N4CCOCC4)cc3s2)cc(OC)c1OC,79*,54*,0.2,0.5
CC1(C(=O)NC2CCCC2)CCC(=O)N1CCC1=CCCCC1 (configuration not stated),33,33,0.7,0.7
CC(=O)Nc1ccc(S(=O)(=O)NCCNC(=O)c2ccccc2F)cc1,10,-10,0.9,1.1
COC(=O)C1=C(C)N=C2SC(C)C(=O)N2C1c1ccc(C(=O)OC)cc1 (configuration not stated),30,78*,0.7,0.2
C/C(=N\NC(=O)CN1CCOCC1)C(C)(C)C,-9,-8,1.1,1.1
CCOC(=O)C1CCN(C(=O)c2cccc(NC(=O)C(CC)CC)c2)CC1,41,50,0.6,0.5
CCn1c(=O)c2c3c(sc2n(C)c1=O)CCC3,2,1,1,1
Cc1ccccc1OCCN1C(=O)NC2(CCc3ccccc32)C1=O (configuration not stated),-95,35,2*,0.7
CCN(CC)CCNC(=O)c1ccc(NC2=NC3CS(=O)(=O)CC3S2)cc1 (configuration not stated),-16,-1,1.2,1
O=C(NCCSCc1ccco1)Nc1ccc(Cl)cc1,36,38,0.6,0.6
COC(=O)C(CCSC)NC(=O)Cn1ncc2c(=O)oc3ccccc3c21 (configuration not stated),33,2,0.7,1
CC(=O)NCCc1ccc(S(=O)(=O)N2CCOCC2)cc1,12,10,0.9,0.9
SMILES,CYP2C9 inh,CYP2C19 inh,CYP2C9 activ,CYP2C19 activ
CC(=O)Nc1ccc(S(=O)(=O)N2CCN(C(=O)N3CCCCCC3)CC2)cc1,51*,23,0.5,0.8
COCCn1nnnc1CN1CCN(c2cccc(C(F)(F)F)c2)CC1,46,78*,0.5,0.2
O=C(CCn1cnc2ccccc2c1=O)Nc1ccc2c(c1)OCCO2,53*,53*,0.5,0.5
O=C(C(Cc1ccccc1)n1cccc1)N1CCN(c2cccc(Cl)c2)CC1 (configuration not stated),70*,82*,0.3,0.2
N=c1ccn(Cc2ccc(Cl)cc2Cl)cc1,11,0,0.9,1
Cc1ccc(NC(=O)CSc2nc(NS(=O)(=O)c3ccc(C)cc3)cc(=O)[nH]2)cc1,65*,28,0.4,0.7
CCOc1nc(CC)nc(NC(=O)NS(=O)(=O)c2ccccc2Cl)n1,7,6,0.9,0.9
CCc1ccc(C2CC(c3ccc(Cl)cc3)=NNC2=O)cc1 (configuration not stated),40,84*,0.6,0.2
COc1cccc(C(=O)Nc2c(C(N)=O)oc3ccccc23)c1,-234,6,3.3*,0.9
Cc1ccc(NC(=O)CN(c2ccccc2F)S(C)(=O)=O)cc1,48,76*,0.5,0.2
CN(C)C(=O)CN(c1ccc2c(c1)OCO2)S(C)(=O)=O,4,18,1,0.8
O=C(Nc1ccc(Cl)cc1)OCc1cc(-c2ccccc2Cl)on1,0,10,1,0.9
Cc1ccc(NC(=O)c2ccccc2)s1,38,58*,0.6,0.4
Cc1ccccc1N1C(=O)C(Cl)=C(N2CCCCCC2)C1=O,16,28,0.8,0.7
CCOC(=O)c1sc(N)c(C#N)c1COC(=O)CNC(=O)c1cc(OC)c(OC)c(OC)c1,64*,53*,0.4,0.5
Clc1cccc(-c2nn3c(-c4ccncc4)nnc3s2)c1,-6,55*,1.1,0.5
Cc1ccc(NC(=O)C2(NC(=O)c3cccc(N4C(=O)CSC4c4ccccc4)c3)CCCCC2)cc1 (configuration not stated),84*,4,0.2,1
CC(NC(=O)CCC(=O)NC(C)C1COc2ccccc2O1)C1COc2ccccc2O1 (configuration not stated),38,42,0.6,0.6
Brc1ccc(NCc2nnc3n2CCCCC3)cc1,1,64*,1,0.4
Cc1cnn(C(=O)c2ccccc2Br)c1,-8,30,1.1,0.7
COc1ccc(-c2noc(CN3CCC(Cc4ccccc4)CC3)n2)cc1,71*,66*,0.3,0.3
Cn1c(=O)c(C(=O)CSc2nncs2)c(N)n(Cc2ccccc2)c1=O,62*,91*,0.4,0.1
COc1ccc(-c2nc(C#N)c(NCC3CCCO3)o2)cc1 (configuration not stated),68*,59*,0.3,0.4
CC12CCC(C(=O)N3CCN(Cc4ccccc4)CC3)(OC1=O)C2(C)C (configuration not stated),67*,72*,0.3,0.3
Cc1ccc(Nc2cc(-n3cccn3)ncn2)c(C)c1,33,61*,0.7,0.4
CCCCCC(=O)OC(CN1CCCCC1)CN1CCCC1=O (configuration not stated),-3,2,1,1
O=C(Nc1ccccc1C(=O)O)c1ccccc1,38,5,0.6,1

# Compound activity (PubChem BioAssay)
